The text below walks through data of ChEMBL document CHEMBL3988442, “University of Dundee, Small-Polar-MMV Screening Library” (2021).

The subject of this assay is Plasmodium falciparum. Description: Plasmodium falciparum sporozoite viability assay. It counts as functional, organism-based. On the set-up: scale not given: in the data most compounds retested in dose-response had high values.

Where “and” joins values, the source holds several entries; their conditions need not be identical. Equal entries are not always repeated. Screen size: about 34,000 compounds; about 290 (0.85%) showed an effect of 50% or more. The full list was thinned out, with strong results kept by preference.

Turning to `COCc1noc(-c2ccc(N3CCCC3c3ccc(F)cc3)nc2)n1` (stereo unspecified), the “Percent Effect” value stood at -8.49%.
Consider `CNC(=O)CN1CCCC12CCN(C(=O)c1ccccc1F)CC2.O=C(O)C(F)(F)F`, for which the “Percent Effect” value worked out at -2.189%.
`O=C(CCOc1ccccc1F)N1CCC(O)CC1`: for the setting “10 mM as filed; unlikely as a test dose”, the “Percent Effect” value is -2.056% and -15.58% and -4.248%.
Turning to `CCOc1ccccc1OC1CCN(Cc2ccn(C)c(=O)c2)CC1`, the “Percent Effect” value turned out to be 8.133%.
On to `Cc1nn(C)c(Cl)c1C1CCCN1C(=O)c1cc(C2CC2)on1` (stereo unspecified), for which the “Percent Effect” value is on record as 6.06%.
With `CC(=O)N1CCOC(c2c(C(=O)NCCN(C)C)sc3ccccc23)C1` (stereo unspecified), the “Percent Effect” value turned out to be 3.684%.
Turning to `CC(O)CN1CCN(Cc2csc(-c3ncccn3)n2)CC1` (stereo unspecified), where the note is “10 mM as filed; unlikely as a test dose”, the “Percent Effect” value was 68.95% and 42.73% and 61.03%.
On the same count and under the same terms, the result for `O=C(Cc1ccc2c(c1)OCCO2)N1CCCC(n2cccn2)C1` (stereo unspecified) reads 49.54% and 51.7% and 51.33%.
Turning to `Cc1cc(NC(=O)CNC2CCc3nc(C(C)C)nn3C2)no1` (stereo unspecified), the “Percent Effect” value worked out at 3.617%.
The same measure, in the same setting: in the case of `CC(C)OC(=O)N1CCC(Cc2ccc(C(=O)O)cc2)C1` (stereo unspecified) it was 5.074%.
The same measure, in the same setting: in the case of `Cc1ccc(CN(C)C(=O)CNC(=O)N2CCc3ccccc3C2)o1` it was 1.19%.
`COc1ccc(S(=O)(=O)NC(=O)COC2CCCCC2)cc1C`: the “Percent Effect” value is given as -5.465%.
The same measure, in the same setting: the result for `Cc1cc(CN(C)C(=O)c2ccc(N(C)C)nc2)no1` reads 3.089%; that for `COCCN1CCCC1c1ccnc(-c2ccccc2)n1` (stereo unspecified), 6.777%; that for `Cc1cccc(-c2noc(CN3CCOCC3C)n2)c1` (stereo unspecified), 5.079%.
With `Nc1ncc(-c2ccc(Cl)cc2)c(C2CCCNC2)n1` (stereo unspecified), the “Percent Effect” value is listed as 17.56%.
With `OC1CCN([C@@H]2CCN(c3nc(-c4ccccc4)no3)C[C@H]2O)CC1`, the “Percent Effect” value (10 mM as filed; unlikely as a test dose) was 63.55% and 40.94%.
On to `c1cnn(CC2CN(c3ncnc4[nH]ccc34)CCO2)c1` (stereo unspecified), for which the “Percent Effect” value amounted to -8.614%.
In the case of `O=C(NC1CCCC1)C1Cc2nc(-c3ccsc3)sc2N1CC1CC1` (stereo unspecified), the “Percent Effect” value (10 mM as filed; unlikely as a test dose) is 9.544% and 5.829% and 5.902%.
Turning to `Cc1cc(C(F)(F)F)nc(C2CCN(C(=O)CO)CC2)n1`, the “Percent Effect” value was -4.597%.
As to `CN1CCN(C(=O)[C@H]2C[C@H]3[C@H](CCN3Cc3nccs3)O2)CC1`, the “Percent Effect” value was determined as 0.9025%.
`Cc1cc(C)n(CC2CCCCN2CCc2ccncc2)n1` (stereo unspecified): the “Percent Effect” value was 5.224%.
Turning to `CC(C)n1nnc(CC(=O)NCC2(c3ccccc3F)CCCC2)n1`, the “Percent Effect” value was 17.65%.
On the same count and under the same terms, in the case of `Cc1nc(COC[C@@]23CCC[C@@H]2CN(Cc2cnn(C)c2)C3)cs1` it was 2.977%; in that of `COc1ccc2cc(C(=O)N3CCCC3Cn3cc(C)cn3)[nH]c2c1` (stereo unspecified), -1.066%; in that of `CCc1nn(C)c(Cl)c1CN(CCOC)Cc1cnn(C)c1`, -2.336%.
Turning to `Cc1nnc(CN(C)Cc2nc3c(s2)CCCC3)o1`, the “Percent Effect” value (10 mM as filed; unlikely as a test dose) was 69.64% and 55.12% and 51.62%.
Consider `CCC(=O)Nc1ccc(N2CCC(OC)CC2)c(C(F)(F)F)c1`, for which the “Percent Effect” value is on record as 1.93%.
Regarding `c1coc(-c2noc(CN3CCc4c(ncn4C4CC4)C3)n2)c1`, under “10 mM as filed; unlikely as a test dose”, the “Percent Effect” value was 9.104% and 3.38%.
With `CN1CC2(CCCN(Cc3nnc(-c4ccco4)o3)CC2)OC1=O` (stereo unspecified), the “Percent Effect” value (10 mM as filed; unlikely as a test dose) is -3.132% and -3.886%.
Regarding `CCCc1nnc(NC(=O)N2CCCC(NC(C)=O)C2)s1` (stereo unspecified), where the note is “10 mM as filed; unlikely as a test dose”, the “Percent Effect” value was 54.93% and 67.74%.
`CCc1ncnc2c1CCN(S(=O)(=O)c1ccccc1)CC2`: the “Percent Effect” value is 11.48%.
`Cl.Cl.Cn1nc(C2CNCCO2)cc1CCOc1ccc(Cl)cc1` (stereo unspecified): the “Percent Effect” value is -1.356%.
Same read-out and setting: the result for `Cc1nc(-c2nnc[nH]2)sc1C(=O)N1CCCC1c1ccsc1` (stereo unspecified) reads 7.018%.
In the case of `Cc1cccc(-c2noc(CN3CCc4c(ncn4C4CC4)C3)n2)c1`, for the setting “10 mM as filed; unlikely as a test dose”, the “Percent Effect” value was 39.81% and 43.38%.
As to `Cn1cc(CN2CC[C@H](O)[C@@H]2Cc2ccncc2)cn1`, the “Percent Effect” value was 14.17%.
In the case of `NC(=O)c1ccc(NC(=O)Cn2cc(I)cn2)cc1`, the “Percent Effect” value (10 mM as filed; unlikely as a test dose) was 84.67% and 86.35% and 89.46%.
Same read-out and setting: in the case of `Cc1cc(C(=O)N2CCCC(C)C2)ccc1NCc1nc(C(C)C)no1` (stereo unspecified) it was 54.84% and 44.37% and 61.2%.
On to `CCCN(C(=O)c1ccncc1)c1nc2c(s1)CCc1c-2cnn1C`, for which the “Percent Effect” value is given as 11.45%.
For `Cc1cnn(CC2CCCN2C(=O)Cc2c(C)noc2Cl)c1` (stereo unspecified), the “Percent Effect” value is 8.684%.
With `c1ccc(-c2noc(CN3CCc4cncnc4C3)n2)nc1`, for the setting “10 mM as filed; unlikely as a test dose”, the “Percent Effect” value was 68.57% and 81.28% and 66.45%.
Regarding `CCn1ncc2c1CCCC2NCc1cscn1` (stereo unspecified), the “Percent Effect” value (10 mM as filed; unlikely as a test dose) was -18.21% and -26.49%.
Same read-out and setting: in the case of `Cc1nnc2n1CCN(C(=O)c1cc(C)n(-c3ccccn3)c1C)C2` it was -4.516% and -0.613% and 8.394%; in that of `CSc1cc2c(cc1NC(=O)NCC1CCOC1)OCCO2` (stereo unspecified), 105.7% and 100.9% and 97.86%.
`CC(=O)N1CCCC1(C)c1nc(C)no1` (stereo unspecified): the “Percent Effect” value is reported as 0.7282%.
Take `COCC(NC(=O)c1cn2ccsc2n1)c1ccnn1C` (stereo unspecified): the “Percent Effect” value is given as 0.7162%.
On to `CC(=O)NCC(=O)N1CCOC(c2cccc(N)n2)C1` (stereo unspecified), for which the “Percent Effect” value amounted to 2.685%.
In the case of `CC1=N[C@@]2(CC[C@@H]3CN(C(=O)NCCc4ccccc4)C[C@@H]32)C(=O)N1`, the “Percent Effect” value came to 2.735%.
Turning to `Cc1csc(NC(=O)c2cnc(C3CCCN3)cn2)n1.Cl` (stereo unspecified), the “Percent Effect” value (10 mM as filed; unlikely as a test dose) was 76.82% and 93.2% and 90.06%.
`Cc1ncncc1-c1ccnc(NC(C)C)n1`: the “Percent Effect” value amounted to -0.5927%.
Turning to `CN(C)C(=O)c1sc2ncccc2c1C1CNCCO1.Cl` (stereo unspecified), the “Percent Effect” value is given as -1.679%.
For the compound `O=C(Nc1ccc(N2CCCC2)nc1)N1CCc2sccc2C1`, the “Percent Effect” value (10 mM as filed; unlikely as a test dose) was -10.47% and -0.9103% and 2.706%.
On to `CC(=O)N1CCCN(C(=O)NCc2ccc(-c3ccn[nH]3)cc2)CC1`, for which the “Percent Effect” value is 9.841%.
For the compound `CNC(=O)CN1CCC(c2cc(OC)cc(OC)c2)C1` (stereo unspecified), the “Percent Effect” value is given as -3.657%.
As to `CCOCc1nn(CC2CC2)c2c1CN(Cc1cccs1)CC2.O=C(O)C(F)(F)F.O=C(O)C(F)(F)F`, the “Percent Effect” value is on record as 6.48%.
Take `O=C(C1CC1)N1CCc2nc(C3CCN(C(=O)C4CC4)C3)nc(O)c2C1` (stereo unspecified): the “Percent Effect” value is 2.355%.
`CCCC(=O)N1CCCC(c2ccccn2)C1` (stereo unspecified): the “Percent Effect” value turned out to be -4.87%.
Consider `O=C1CN(c2ccc(CNC(=O)NCCO)cc2)CCN1`, for which the “Percent Effect” value worked out at 1.887%.
For the compound `Cc1nc(COc2ccc(N(C)S(C)(=O)=O)cc2)sc1C`, the “Percent Effect” value (10 mM as filed; unlikely as a test dose) is 53.33% and 78.78% and 74.56%.
Same read-out and setting: in the case of `O=C(c1ccc(C2CCCO2)s1)N1CCS(=O)(=O)CC1` (stereo unspecified) it was 6.394% and 9.158% and -11.41%.
`CNC(=O)C1CCN(Cc2nc(-c3ccc(SC)cc3)oc2C)C1` (stereo unspecified): under “10 mM as filed; unlikely as a test dose”, the “Percent Effect” value is -17.68% and 5.16% and 2.023%.
